Source: PubChem BioAssay (Sanford-Burnham Center for Chemical Genomics)
NLRP3 yeast inh = inhibitors of NALP3 inflammasome in yeast. AID 2825. Yeast reconstituted NLRP3/ASC/caspase-1, beta-gal luminescence, 24 h. inhibition, % at 10 µM. 330,000 tested, 0.39% active;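 active = inhibition of 50% or more; inactive = inhibition below 50%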
TIM10 inh = growth inhibitors of TIM10 yeast strain; S. cerevisiae TIM10 strain growth, BacTiter-Glo luminescence, 24 h; inhibition, % at 10 µM; 330,000 tested, 1.4% active;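 active = inhibition of 40% or more at the single tested concentration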;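 also: wild-type TIM10 isogenic control strain grown at permissive 25 °C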
tim10-1 inh = inhibits growth of tim10-1 mutant yeast. inhibition, % at 20 µM. S. cerevisiae tim10-1 ts strain growth, BacTiter-Glo, 24 h. 330,000 tested, 2.2% active;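 active = inhibition of at least 40%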;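 also: mutant grown at 25 °C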
tim23-1 inh = growth inhibitors of tim23-1 mutant yeast. 330,000 tested, 1.3% active. inhibition, % at 20 µM. S. cerevisiae tim23-1 growth, BacTiter-Glo luminescence, 24 h;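 active = growth inhibition of the mutant yeast at or above 50%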;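 also: temperature-sensitive mutant grown at 25 °C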
NALP1 yeast inh = inhibitors of NALP1 inflammasome in yeast; 280,000 tested, 0.61% active; S. cerevisiae NALP1/ASC/caspase-1 growth, X-gal OD620, 72 h; AID 2071; inhibition, % at 10 µM; in the data active = inhibition mostly above about 24%, no sharp cut-off; inactive = mostly below about 32%
tim23-1 conf = confirmation of tim23-1 mutant yeast growth inhibitors. shares compounds with tim23-1 inh. S. cerevisiae tim23-1 growth, BacTiter-Glo luminescence, 24 h. inhibition, % at 20 µM. 4,400 tested, 83% active;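 active = inhibition above about 39% in either of two replicate wells at 20 µM, limit read from the data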;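 also: temperature-sensitive tim23-1 mutant grown at 25 °C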
Large screens that a line does not name were inactive (follow-up assays come after a bar, where shown). Sampled rows, rich in hits. Any-hit rate of the full collection: about 4%.

CNC(=O)N(C)c1ccc(C(O)(C(=O)OC)C(F)(F)F)cc1 (stereo unspecified)	NALP1 yeast inh 42.3
COC(=O)C1=C(c2ccc(OC(F)(F)F)cc2)C[C@@H]2CC[C@H]1N2C(=O)NCc1cc(C)oc1C(F)(F)F	none (no result: NALP1 yeast inh)
Cc1cccc(-n2c(/C=C/c3ccccn3)nc3ccccc3c2=O)c1	none
CCC1=Nc2cc(C(=O)N3CCC4(CC3)OCCO4)ccc2Sc2ccc(Br)cc21	none
C[C@H]1CC[C@@H]2N(C1)C[C@H]1[C@@H]3C[C@H]4[C@@H](CC(=O)[C@H]5C[C@@H](O)CC[C@@]54C)[C@@H]3CC[C@H]1[C@]2(C)O	none
CC1(C)OC(c2ccccc2)=C/C(=C/C=C2C(=O)NC(=S)NC2=O)O1	tim23-1 inh 57.4 | tim23-1 conf 62.9
COc1cc(-n2c(=S)[nH]c3ccccc3c2=O)c(Cl)cc1Cl	tim23-1 inh 51.6 | tim23-1 conf inactive
